Values joined by “and” are separate entries in the source; they are usually repeats but may differ in a detail not shown here. Identical values can stand only once. Results filed as inconclusive are left out. Where a call stands in place of a potency, no number is given. More than one record can exist for a structure, and the calls need not agree. Active and inactive are the calls of the source. Unless noted, calls come from the whole dose curve; as a rule, active = well fitted curve in the direction sought with a large enough effect; inconclusive = small, poorly fitted or top-dose-only effect, or another doubt; inactive = no such curve, though single readings can be large; an effect the other way counts as inactive or inconclusive.
Key:
[1] = P-glycoprotein substrates identified in KB-3-1 adenocarcinoma cell line, qHTS therapeutic library screen (AID 1346986); note: nearly all actives have a fitted effect of over 60% in size;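 note: potency is the fitted concentration of half-maximal effect; potency is for cytotoxicity meaning loss of cell viability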
Summary of the method: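 Cells seeded 500/well in DMEM/10% FCS; compounds pinned in dose-response; 72 h incubation; CellTiter-Glo added, 5 min, luminescence. KB-8-5-11 run ±tariquidar to test reversal of P-gp resistance.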

[2] = P-glycoprotein substrates identified in KB-8-5-11 adenocarcinoma cell line, qHTS therapeutic library screen (AID 1346987); note: nearly all actives have a fitted effect of over 65% in size; note: potency is the fitted concentration of half-maximal effect
Summary of the method: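 Steps: plate 500 KB-8-5-11 cells/well in DMEM + 10% FCS (colchicine removed); pin compounds in dose-response; incubate 72 h, 37 degree C, 5% CO2; add CellTiter-Glo, 5 min; read luminescence.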

[3] = NS1 protein of Zika virus - qHTS assay to identify small molecule inhibitors in human HEK 293 cells (AID 1347053); note: nearly all actives have a fitted effect of over 55% in size; note: potency is the fitted concentration of half-maximal effect
Summary of the method: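 HEK 293 cells, seeded 20 h at 37 C, were pretreated with compound 1 h, then infected with ZIKV MR766 (MOI = 0.5) for 24 h. NS1 was read by TR-FRET with two anti-NS1 antibodies, normalized to uninfected and infected wells.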

[4] = qHTS of pediatric cancer cell lines to identify multiple opportunities for drug repurposing: Primary screen for TC32 cells (AID 1347089); note: nearly all actives have a fitted effect of over 60% in size; note: potency is the fitted concentration of half-maximal effect
Summary of the method: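 A viability screen of TC32 cells was run over 48 h, with primary MIPE doses spanning 0.78 nM–46 µM and NPC doses 0.59 nM–46 µM. ATP luminescence (CellTiter-Glo) served as the read-out.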

[5] = qHTS of pediatric cancer cell lines to identify multiple opportunities for drug repurposing: Primary screen for DAOY cells (AID 1347090); note: nearly all actives have a fitted effect of over 55% in size; note: potency is the fitted concentration of half-maximal effect
Summary of the method: (§1)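 Cell viability, CellTiter-Glo luminescence; 500-1,000 cells/well, 8- or 11-point titration, 48 h compound exposure at 37 degrees C, 5% CO2. Controls: DMSO neutral, bortezomib 2.3 µM final as positive.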

[6] = qHTS of pediatric cancer cell lines to identify multiple opportunities for drug repurposing: Primary screen for SJ-GBM2 cells (AID 1347091); note: potency is the fitted concentration of half-maximal effect
Summary of the method: as §1

[7] = qHTS of pediatric cancer cell lines to identify multiple opportunities for drug repurposing: Primary screen for A673 cells (AID 1347092); note: nearly all actives have a fitted effect of over 45% in size; note: potency is the fitted concentration of half-maximal effect
Summary of the method: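 Titration-based qHTS on A673 cells: MIPE compounds spanned 11 points (0.78 nM to 46 µM final), NPC compounds 8 points (0.59 nM to 46 µM final). Viability after 48 h was measured by ATP luminescence.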

[8] = qHTS of pediatric cancer cell lines to identify multiple opportunities for drug repurposing: Primary screen for BT-37 cells (AID 1347094); note: potency is the fitted concentration of half-maximal effect
Summary of the method: (§2)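 Following a 5-hour attachment period, cells at 500-1,000/well received compounds and were cultured for 48 hours. CellTiter-Glo was added and luminescence read to estimate viable, metabolically active cells.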

[9] = qHTS of pediatric cancer cell lines to identify multiple opportunities for drug repurposing: Primary screen for NB-EBc1 cells (AID 1347095); note: potency is the fitted concentration of half-maximal effect
Summary of the method: as §2

[10] = qHTS of pediatric cancer cell lines to identify multiple opportunities for drug repurposing: Primary screen for SK-N-MC cells (AID 1347093); note: potency is the fitted concentration of half-maximal effect
Summary of the method: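 Metabolically active cells were quantified by ATP-dependent luminescence (CellTiter-Glo, 15 min at room temperature) following 48 h treatment. Cells had been plated at 500-1,000 per well and settled for 5 h beforehand.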

[11] = Natriuretic polypeptide receptor (hNpr1) antagonism - Pilot counterscreen GloSensor control cell line (AID 1347045; calls by dose curve; note: series mostly up to about 38 µM)
Summary of the method: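 Luminescence was read before and 20 min after adding 50 uM SNP, which stimulates soluble guanylyl cyclase. The HEK293 cells expressing the GloSensor cGMP sensor had been preloaded with 2% reagent for 2 h and treated with compound.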

[12] = molecular target: Atrial natriuretic peptide receptor 1 (Homo sapiens) (UniProt P16066); experiment: Natriuretic polypeptide receptor (hNpr1) antagonism - Pilot screen (AID 1347049; calls by dose curve;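 note: agonist-evoked cGMP luminescence read 20 min after hNppA addition; potency is the fitted concentration of half-maximal effect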)
Summary of the method: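 Readout is cGMP-driven firefly luciferase luminescence in HEK293 cells carrying hNpr1 and a PDE5-domain GloSensor, read before and 20 min after 0.1 nM hNppA stimulation. Cells had 2% substrate reagent for 2 h and test compound for 30 min.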

[13] = molecular target: T1, Tyrosine-protein phosphatase non-receptor type substrate 1 (Homo sapiens) + Leukocyte surface antigen CD47 (Homo sapiens) (UniProt P78324+Q08722); experiment: CD47-SIRPalpha protein protein interaction - LANCE assay qHTS validation (AID 1347057; active = well fitted curve in the direction sought with a large enough effect in the signal ratio, with a control signal flat, not every such curve was filed as active; the % refers to the signal ratio; note: series mostly up to about 38 µM)
Summary of the method: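 First, His-tagged CD47 and Eu-labelled anti-His antibody met the compound for 30 min; next, site-specifically biotinylated SIRPalpha was added for 30 min; finally streptavidin-APC was added before reading the TR-FRET ratio.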

[14] = molecular target: T1, Tyrosine-protein phosphatase non-receptor type substrate 1 (Homo sapiens) + Leukocyte surface antigen CD47 (Homo sapiens); experiment: CD47-SIRPalpha protein protein interaction - HTRF assay qHTS validation (AID 1347058; active = well fitted curve in the direction sought with a large enough effect in the signal ratio, not every such curve was filed as active; the % refers to the signal ratio;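 note: recombinant soluble extracellular CD47 with His tag and biotinylated SIRPalpha domains; series mostly up to about 38 µM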)
Summary of the method: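 TR-FRET read (Ch1/Ch2 ratio) of soluble extracellular CD47 and Avi-biotinylated SIRPalpha domains in PBS pH 7.4 with 0.05% IGEPAL; 7-point compound titration. Sequential 30 min room-temperature steps; non-biotinylated SIRPalpha as control inhibitor.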

[15] = molecular target: T1, Tyrosine-protein phosphatase non-receptor type substrate 1 (Homo sapiens) + Leukocyte surface antigen CD47 (Homo sapiens); experiment: CD47-SIRPalpha protein protein interaction - Alpha assay qHTS validation (AID 1347059);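 note: bead proximity luminescence from CD47 binding SIRPalpha after compound preincubation with SIRPalpha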
Summary of the method: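 Binding is measured by AlphaScreen proximity: Ni-NTA acceptor beads capture His-CD47, streptavidin donor beads capture biotin-SIRPalpha. Each of three additions (SIRPalpha with compound, CD47, beads) incubates 30 min at room temperature protected from light.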

[16] = molecular target: Parathyroid hormone/parathyroid hormone-related peptide receptor (Homo sapiens) (UniProt Q03431); experiment: qHTS for PTHR1 Agonists: Optimization Screen against the NCGC LOPAC library (AID 1347079);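 note: GloSensor cAMP luminescence in HEK-293 GP2 cells expressing human PTHR1 with IBMX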
Summary of the method: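 Agonist readout: GloSensor cAMP luminescence, read after 15 min at room temperature. HEK-293-derived GP2 line carries PTHR1; compounds tested as a titration for 1 hr at 37C in presence of IBMX. M-PTH (1-15) served as control.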

T1 sequence (P78324 whole entry, looked up): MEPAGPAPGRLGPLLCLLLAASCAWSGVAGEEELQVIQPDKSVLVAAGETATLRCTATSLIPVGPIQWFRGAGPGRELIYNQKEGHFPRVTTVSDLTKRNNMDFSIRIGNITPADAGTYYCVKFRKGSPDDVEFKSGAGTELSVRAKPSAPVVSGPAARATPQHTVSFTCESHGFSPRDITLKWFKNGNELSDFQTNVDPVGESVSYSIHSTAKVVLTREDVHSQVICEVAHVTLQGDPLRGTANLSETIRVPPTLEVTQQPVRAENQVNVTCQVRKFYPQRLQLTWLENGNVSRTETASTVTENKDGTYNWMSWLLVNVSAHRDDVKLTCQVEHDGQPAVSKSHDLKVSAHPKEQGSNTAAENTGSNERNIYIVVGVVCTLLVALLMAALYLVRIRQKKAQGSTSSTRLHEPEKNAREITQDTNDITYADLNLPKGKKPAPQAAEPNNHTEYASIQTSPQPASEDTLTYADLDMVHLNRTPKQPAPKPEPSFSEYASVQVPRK
T1 sequence (Q08722 whole entry, looked up): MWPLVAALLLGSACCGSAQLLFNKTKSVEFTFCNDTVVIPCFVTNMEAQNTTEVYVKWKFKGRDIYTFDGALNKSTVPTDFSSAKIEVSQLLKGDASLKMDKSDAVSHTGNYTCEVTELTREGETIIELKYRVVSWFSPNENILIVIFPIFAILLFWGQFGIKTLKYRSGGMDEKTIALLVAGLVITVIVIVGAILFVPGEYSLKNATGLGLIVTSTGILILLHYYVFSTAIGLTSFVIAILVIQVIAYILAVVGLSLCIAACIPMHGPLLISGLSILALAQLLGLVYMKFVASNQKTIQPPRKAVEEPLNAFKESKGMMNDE
Chain of Parathyroid hormone/parathyroid hormone-related peptide receptor (Homo sapiens) (Q03431 whole entry, looked up): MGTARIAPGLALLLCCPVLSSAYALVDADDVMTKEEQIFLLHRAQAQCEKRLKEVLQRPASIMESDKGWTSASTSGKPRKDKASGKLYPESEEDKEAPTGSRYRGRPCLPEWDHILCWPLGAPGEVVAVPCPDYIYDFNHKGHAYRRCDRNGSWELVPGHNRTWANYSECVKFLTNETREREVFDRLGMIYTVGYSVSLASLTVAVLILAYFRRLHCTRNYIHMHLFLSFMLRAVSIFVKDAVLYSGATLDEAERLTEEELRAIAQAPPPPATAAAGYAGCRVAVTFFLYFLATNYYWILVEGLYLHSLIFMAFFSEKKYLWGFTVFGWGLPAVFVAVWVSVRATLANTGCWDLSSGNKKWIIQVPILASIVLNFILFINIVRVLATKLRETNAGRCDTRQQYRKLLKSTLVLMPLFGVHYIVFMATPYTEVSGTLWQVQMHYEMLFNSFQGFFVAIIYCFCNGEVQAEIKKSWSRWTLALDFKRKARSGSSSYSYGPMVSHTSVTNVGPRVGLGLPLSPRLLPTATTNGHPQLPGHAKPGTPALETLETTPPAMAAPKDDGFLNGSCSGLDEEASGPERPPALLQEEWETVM
Chain of Atrial natriuretic peptide receptor 1 (Homo sapiens) (P16066 whole entry, looked up): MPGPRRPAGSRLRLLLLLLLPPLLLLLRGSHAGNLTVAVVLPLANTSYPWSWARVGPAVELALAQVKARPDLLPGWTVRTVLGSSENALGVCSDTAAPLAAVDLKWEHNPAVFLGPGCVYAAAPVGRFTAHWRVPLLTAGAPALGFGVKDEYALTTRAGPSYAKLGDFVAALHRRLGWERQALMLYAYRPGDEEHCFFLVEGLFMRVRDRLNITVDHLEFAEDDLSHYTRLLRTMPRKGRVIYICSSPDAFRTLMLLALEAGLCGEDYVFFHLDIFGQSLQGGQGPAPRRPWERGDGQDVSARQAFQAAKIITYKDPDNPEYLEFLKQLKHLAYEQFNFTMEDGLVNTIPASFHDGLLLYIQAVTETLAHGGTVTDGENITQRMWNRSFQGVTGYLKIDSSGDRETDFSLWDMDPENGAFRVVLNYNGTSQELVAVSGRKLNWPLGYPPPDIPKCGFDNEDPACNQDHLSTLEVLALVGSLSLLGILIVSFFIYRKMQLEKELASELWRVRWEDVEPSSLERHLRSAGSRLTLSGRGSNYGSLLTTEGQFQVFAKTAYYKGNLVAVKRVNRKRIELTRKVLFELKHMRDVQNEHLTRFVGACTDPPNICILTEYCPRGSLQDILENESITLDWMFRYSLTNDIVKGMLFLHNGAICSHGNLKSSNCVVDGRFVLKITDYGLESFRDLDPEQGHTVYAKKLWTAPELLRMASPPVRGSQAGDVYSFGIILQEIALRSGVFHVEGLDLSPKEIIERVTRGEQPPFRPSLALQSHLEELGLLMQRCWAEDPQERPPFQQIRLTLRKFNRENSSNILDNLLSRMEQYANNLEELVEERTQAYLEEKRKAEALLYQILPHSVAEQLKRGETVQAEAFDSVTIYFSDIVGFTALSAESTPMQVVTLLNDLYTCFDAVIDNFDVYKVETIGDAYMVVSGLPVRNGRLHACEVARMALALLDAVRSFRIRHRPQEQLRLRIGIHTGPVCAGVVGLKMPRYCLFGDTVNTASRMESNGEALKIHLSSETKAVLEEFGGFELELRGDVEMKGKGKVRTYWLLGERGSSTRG

| SMILES | Potency [1] | Potency [2] | Potency [3] | Potency [4] | Potency [5] | Potency [6] | Potency [7] | Potency [8] | Potency [9] | Potency [10] | outcome [11] | Potency [12] | outcome [13] | outcome [14] | outcome [15] | outcome [16] |
| --- | --- | --- | --- | --- | --- | --- | --- | --- | --- | --- | --- | --- | --- | --- | --- | --- |
| O=c1[nH]c(=O)n(C2CCCO2)cc1F (stereo unspecified) | inactive | inactive | inactive | inactive | inactive | inactive | inactive | inactive | inactive |  |  |  |  |  |  |  |
| Cc1cn2cc(C(=O)N(C)CCO)cc(N[C@@H]3CCOc4cccc(C)c43)c2n1 | inactive | inactive | inactive | inactive | inactive | inactive | inactive | inactive | inactive |  |  |  |  |  |  |  |
| Cc1ccc2nc(NC(=O)CSc3nc4c(c(=O)n3-c3ccccc3)SCC4)sc2c1 |  | inactive | inactive | inactive | 18.7 µM (active) | 14.8 µM (active) | 14.8 µM (active) |  |  | 26.4 µM (active) |  |  |  |  |  |  |
| O=c1c2ccccc2nc2n1CCc1c-2[nH]c2ccccc12 |  | inactive | inactive | inactive | inactive | inactive | inactive |  | inactive |  | inactive | 1.51 µM (active) | inactive | inactive | inactive | inactive |
| CCOC(=O)C1=C(C)NC2=C(C(=O)CC(C)(C)C2)C1c1ccc(-c2ccccc2)cc1 (stereo unspecified) | inactive | inactive and 23.1 µM (active) | 10.5 µM (active) | inactive |  | 4.69 µM (active) | 3.72 µM (active) | 3.85 µM (active) |  |  |  |  |  |  |  |  |
| CS(=O)(=O)c1ccc(-c2cnc(N)c(C(=O)Nc3ccccc3)n2)cc1 | inactive | inactive | inactive |  | inactive | 5.9 µM (active) |  | inactive |  | 4.18 µM (active) |  |  |  |  |  |  |
| CN(C)c1nc(Cc2ccc(NC(=O)c3ccc4ccccc4c3)cc2)nc(Cl)c1CC(=O)O | inactive | inactive | inactive | inactive |  | inactive | inactive | inactive | inactive | inactive |  |  |  |  |  |  |
| O=C(O)C1(Cc2cccc(Nc3nccs3)n2)CCC(Oc2cccc(Cl)c2F)CC1 (stereo unspecified) | 0.517 µM (active) | 411 nM (active) | inactive |  |  |  |  | inactive |  | 1.66 µM (active) |  |  |  |  |  |  |
| CCOc1ccccc1OCCNC(C)Cc1ccc(OC)c(S(N)(=O)=O)c1 (stereo unspecified) | inactive | inactive | inactive | inactive | inactive | inactive | inactive | inactive | inactive |  |  |  |  |  |  |  |
| O=C(Nc1nc2cccc(-c3ccc(CN4CCS(=O)(=O)CC4)cc3)n2n1)C1CC1 | 20.6 µM (active) |  | inactive |  |  | 18.7 µM (active) | 11.8 µM (active) | 19.3 µM (active) | 10.5 µM (active) | 5.26 µM (active) |  |  |  |  |  |  |
| O=C(Nc1cn[nH]c1-c1nc2ccc(CN3CCOCC3)cc2[nH]1)NC1CC1 | 1.16 µM (active) | inactive | 9.35 µM (active) |  | 3.72 µM (active) | 0.59 µM (active) | 1.48 µM (active) | 12.2 µM (active) | 1.48 µM (active) | 0.059 µM (active) |  |  |  |  |  |  |
| c1nc2nc(Nc3ccc(N4CCOCC4)cc3)nc(NC3CCCCC3)c2[nH]1 | 1.3 µM (active) | 5.26 µM (active) and 632 nM (active) and 1.16 µM (active) |  | 4.66 µM (active) | 18.7 µM (active) | 1.48 µM (active) | 4.69 µM (active) | 21.7 µM (active) | 3.72 µM (active) | 0.935 µM (active) |  |  |  |  |  |  |
| CC(C)Nc1cc(C(F)(F)F)cc2nc(NC(=O)c3cccnc3)nn12 | inactive | inactive | inactive |  | inactive |  |  |  | inactive | 16.6 µM (active) |  |  |  |  |  |  |
| Cc1nc(N)ncc1-c1nc(N2CCOCC2)c2sc(C(C)(C)O)cc2n1 | 1.03 µM (active) | 1.48 µM (active) and 1.64 µM (active) |  | 2.34 µM (active) | 0.935 µM (active) | 1.05 µM (active) | 1.18 µM (active) | 6.11 µM (active) | 0.59 µM (active) | 0.0469 µM (active) |  |  |  |  |  |  |
| CC1(O)CC(c2nc(-c3ccc4ccc(-c5ccccc5)nc4c3)c3c(N)nccn23)C1 (stereo unspecified) | 6.51 µM (active) | 14.8 µM (active) and 9.2 µM (active) |  |  |  | 10.5 µM (active) | 23.5 µM (active) |  | 0.662 µM (active) | 0.0418 µM (active) |  |  |  |  |  |  |
